D2 antagonist: HTS Assay for Allosteric Antagonists of the Human D2 Dopamine Receptor: Primary Screen for Antagonists | inhibition, % at 10 µM | actives 2% (n = 340,000) | HEK293 TREx D2 cells, calcium flux, dopamine EC80; in the data active = inhibition above about 30%; inactive = below that, where a call was filed; also: 0% is about no effect
Target sequence (P14416 whole entry, looked up): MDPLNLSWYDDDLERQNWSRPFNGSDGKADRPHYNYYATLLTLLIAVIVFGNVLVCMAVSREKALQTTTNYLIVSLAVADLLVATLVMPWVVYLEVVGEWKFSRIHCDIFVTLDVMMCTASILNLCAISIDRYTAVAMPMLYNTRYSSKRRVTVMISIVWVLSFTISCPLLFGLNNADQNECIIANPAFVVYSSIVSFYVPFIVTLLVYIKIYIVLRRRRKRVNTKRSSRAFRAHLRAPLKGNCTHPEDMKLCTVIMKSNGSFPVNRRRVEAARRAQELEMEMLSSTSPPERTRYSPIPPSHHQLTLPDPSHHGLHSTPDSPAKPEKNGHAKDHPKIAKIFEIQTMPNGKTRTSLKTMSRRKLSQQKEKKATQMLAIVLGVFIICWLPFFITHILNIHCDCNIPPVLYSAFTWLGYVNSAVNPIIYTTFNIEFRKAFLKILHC
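Dopamine at EC80 is the agonist stimulus; test compounds precede it by 180 s. Calcium flux read kinetically in a force-coupled, inducible HEK293 T-REx D2 cell line.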
D2 ag-1: Beta-Arrestin HTS for Positive Allosteric Modulators of the Human D2 Dopamine Receptor: Agonists. D(2) dopamine receptor (Homo sapiens), P14416. DiscoveRx PathHunter D2 beta-arrestin, luminescence, 90 min; 100% = 57 uM dopamine signal. activation, % (no concentration beside the values). actives 0.084% (n = 360,000); in the data active = activation above about 40%; inconclusive = between about 15% and that limit
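DiscoveRx PathHunter D2 beta-arrestin cells (2,100/well) attached overnight, then compound-stimulated 90 min at 37 C in HBSS/10 mM HEPES/0.1% Tween-20 buffer; beta-galactosidase complementation read by luminescence after 1 h at ambient temperature. Dopamine 57 uM final (EC100) as control.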
D2 ag-2: HTS Assay for Allosteric Agonists of the Human D2 Dopamine Receptor: Primary Screen for Agonists | D(2) dopamine receptor (Homo sapiens), P14416 | HEK293 T-REx D2 cells, calcium flux agonist mode | activation, % at 2 µM | actives 0.53% (n = 340,000) | AID 485358, 2010;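 active = activation over 3 SD above normal in the single-dose calcium agonist read, cut at about 30% in these data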; also: 0% is about no effect
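Tetracycline-induced HEK293 Trex cells with D2 receptor force-coupled to calcium signaling, plated overnight at 30 C and loaded with no-wash calcium dye. Calcium flux read kinetically for 180 s after compound addition; responses flag agonists.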
D2 PAM-1: Beta-Arrestin HTS for Positive Allosteric Modulators of the Human D2 Dopamine Receptor: Potentiators. actives 0.23% (n = 360,000). potentiation, % (test concentration not listed). DiscoveRx D2 beta-arrestin cells, luminescence, 90 min; 100% = 57 uM dopamine signal. D(2) dopamine receptor (Homo sapiens), P14416. AID 624464, 2012; in the data active = potentiation above about 50%; inconclusive = mostly about 30% to 49%
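PathHunter beta-arrestin assay in DiscoveRx D2 cells. Compounds were added with an EC20 of dopamine (50 nM final) for 90 min at 37 deg C. Luminescence was read 1 h after detection reagent, with 57 uM dopamine as the EC100 control.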
D2 PAM-2: HTS Assay for Positive Allosteric Modulators of the Human D2 Dopamine Receptor: Primary Screen for Potentiators. actives 0.34% (n = 340,000). HEK293 T-REx D2, calcium flux, EC20 dopamine potentiation. AID 485347, 2010. D(2) dopamine receptor (Homo sapiens), P14416. potentiation, % at 10 µM;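 active = potentiation over 3 SD above the plate norm, cut at about 30% in these data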; also: 0% is about no effect
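Potentiation of an EC20 dopamine calcium response is measured in a force-coupled, tetracycline-inducible Hek293 Trex D2 line. Compound-only kinetic reads over 180 s flag agonists before dopamine addition.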
Numbers without * were called inactive; ? = inconclusive; nt = not tested or not shown. Shown are actives, neighbours in structure and some others; about 2.4% of the full set was active somewhere.

SMILES	D2 antagonist	D2 ag-1	D2 ag-2	D2 PAM-1	D2 PAM-2
CCN(CC)CCCOC(=O)C(OC(C)C)(c1ccccc1)c1ccccc1	57*	-2	-1	-17	-25
CCCCn1c(N)c(C(=O)OCCOC)c2nc3ccccc3nc21	nt	-2	nt	4	nt
Clc1cccc(N2CCNCC2)c1	35*	-4	1	-33	-21
N#Cc1cccc(NC(=O)c2sc3nc4c(cc3c2N)N2CCC4CC2)c1	nt	nt	0	nt	2
CCCC12CN3CC(C)(CN(C1)C3c1c(C)[nH]c(=O)[nH]c1=O)C2=O (centres undefined)	nt	nt	-1	nt	5
N#Cc1c(Br)n(C2OC(CO)C(O)C2O)c2ncnc(N)c12 (centres undefined)	nt	70*	nt	?	nt
C[C@H]1CCC[C@H](O)CCCCCc2cc(O)cc(O)c2C(=O)O1	32*	-3	1	2	7
CCN1CCN(c2ccc(N)c(C)c2)CC1	49*	-2	0	-12	-9
COC(=O)C1=C(c2ccccc2OCc2ccccc2)C[C@@H]2CC[C@H]1N2C(=O)NCc1cccc(F)c1	-12	-3	0	-12	1
CN1C(=O)CN=C(c2ccc[nH]2)c2cc(Cl)ccc21 (tested in a mixture with another compound)	nt	-2	nt	-7	nt
COc1ccc2[nH]cc(CCN)c2c1	-4	5	34*	-48	-4
O=C(NCC1=C(c2cccc3ccccc23)C[C@@H]2CC[C@H]1N2Cc1ccco1)c1cccs1	nt	0	nt	nt	nt
CCCCn1nnnc1C(C1CC1)N1CCC(n2c(=O)[nH]c3ccccc32)CC1 (centres undefined)	nt	12	nt	2	nt
Oc1ccc(Cl)cc1CN1CCN(Cc2ccccc2)CC1	32*	-2	-1	-41	-24
CSCCC(c1nnnn1-c1ccc2c(c1)OCCO2)N1CCC(n2c(=O)[nH]c3ccccc32)CC1 (centres undefined)	nt	4	nt	65*	nt
Cc1ccc(CN2CCN(Cc3ccccc3F)CC2)cc1	39*	-4	-1	-21	-15
COc1ccc2c(c1O)-c1c(OC)c(OC)cc3c1[C@H](C2)N(C)CC3	14	-7	0	-30	-3
COc1ccccc1CN1CCN(Cc2ccc(Cl)cc2)CC1	76*	-1	1	-23	-24
CN1CCc2cccc(Cl)c2CC1	53*	-1	1	-32	-18
CCOC(=O)c1cncn1C(C)c1ccccc1 (centres undefined)	35*	-5	11	-5	-18
CC(C)N1CCN(Cc2cccc([N+](=O)[O-])c2)CC1	-3	-3	-1	-8	nt
N=Cc1c(O)n(-c2ccccc2)c(=O)n(-c2ccccc2)c1=O	-9	-6	1	64*	24
C[C@@H]1C(=O)O[C@@H]2[C@H](O)C34[C@@H]5OC(=O)C3(O[C@H]3OC(=O)[C@H](O)C34[C@H](C(C)(C)C)[C@H]5O)[C@@]12O (some centres undefined)	37*	-2	0	-8	-6
COc1ccc(OCC(=O)N2CCN(CCc3ccccn3)CC2)cc1	nt	nt	1	nt	8
O=S1(=O)N(CCN2CC=C(c3c[nH]c4cc(F)ccc34)CC2)c2cccc3c2N1CCC3	64*	12	2	-20	-25
SMILES	D2 antagonist	D2 ag-1	D2 ag-2	D2 PAM-1	D2 PAM-2
Cc1cccc(-c2nc(CN3C(=O)CN=C(c4ccccc4)c4ccccc43)c(C)o2)c1	nt	nt	0	nt	-10
N#CC1(c2ccccc2)CCN(C2CC(=O)N(c3ccc(F)cc3)C2=O)CC1 (centres undefined)	-16	5	1	-5	31*
Cc1ccccc1NC1=NCCCS1	-22	-1	1	-11	6
Nc1c(Br)cc2c3c(cccc13)-c1ccccc1-2	nt	7	nt	60*	nt
Cc1cccc(CN2C(=O)CN=C(c3ccccc3)c3cc(Cl)ccc32)c1	nt	nt	1	nt	-2
O=c1[nH]c2ccccc2n1C1CCN(C(c2ccnc3ccccc23)c2nnnn2-c2ccc3c(c2)OCCO3)CC1 (centres undefined)	nt	?	nt	50*	nt
CC1CN=C(NCc2ccc(F)cc2)S1 (centres undefined)	4	-2	37*	-5	-7
CN1CSC(=S)N(C)C1	42*	-6	0	-2	7
C1=C(c2c[nH]c3ccccc23)CCNC1	42*	nt	2	nt	-16
Cc1ccccc1-n1c(/C=C/c2ccccc2F)nc2ccccc2c1=O	nt	nt	-1	nt	1
c1ccc2c(c1)Nc1ccccc1S2	-13	?	2	68*	4
O=C(COc1ccccc1Cl)N1CCN(CCc2ccccn2)CC1	nt	nt	-2	nt	-3
O=C(COc1ccccc1F)N1CCN(Cc2cc(=O)n3nc(-c4ccccc4Cl)sc3n2)CC1	nt	nt	0	nt	8
O=C(C[N+]12CCC(CC1)C(OC(=O)c1ccccc1)C2)c1ccc([N+](=O)[O-])cc1 (centres undefined)	33*	0	-1	-2	4
O=[N+]([O-])c1ccc(N2CCNCC2)cc1NCc1ccco1	61*	-1	-1	-30	-24
Fc1ccccc1CCNCc1cccc2ccccc12	31*	-4	0	-35	-33
O=C(Nc1ccc(F)c(Cl)c1)N(Cc1ccc2c(c1)OCO2)C1CCN(Cc2ccccc2)CC1	nt	nt	1	nt	-4
O=C(CCN1CC=C(c2ccccc2)CC1)NCc1ccccc1	nt	-2	nt	-10	nt
Cc1ccc(OCC(=O)N2CCN(Cc3ccc(F)cc3)CC2)cc1	nt	nt	-2	nt	-16
O=C(NCc1ccc(C(=O)N2CCC3(CC2)OCCO3)cc1)c1ccc2c(c1)OCO2	-22	-2	0	-7	5
CC(C)(C)C(=O)OC[N+](C)(C)CCOC(=O)C(O)(c1ccccc1)C1CCCC1 (centres undefined)	19	11	0	-15	-8
CN1C[C@H](CO)C=C2c3cccc4[nH]cc(c34)C[C@H]21	-9	69*	0	8	1
Nc1c(C(=O)Nc2ccc(Br)cc2F)sc2nc3c(cc12)N1CCC3CC1	nt	nt	-1	nt	-2
CCSc1nnc(NC(=O)c2cccn(Cc3ccccc3Cl)c2=O)s1	nt	nt	1	nt	12
Nc1c(C(=O)Nc2ccc(Cl)c(C(F)(F)F)c2)sc2nc3c(cc12)N1CCC3CC1	nt	nt	0	nt	-2
c1cc2n(c1)-c1c(ccc3c1OCO3)CNC2c1ccc2c(c1)OCO2 (centres undefined)	51*	-5	0	-36	1
CCOc1ccc(CN(CCc2ccc3c(c2)OCO3)Cc2cc(OC)ccc2O)cc1	nt	nt	0	nt	-7
CCCC(=O)NC1=C(N2CC2)C(=O)C(NC(=O)CCC)=C(N2CC2)C1=O	nt	11	nt	6	nt
